The nature of assay [1]: CCTE_Deisenroth_AIME_384WELL_CTox_Active: Cytotoxicity Assessment (CTOX) in CCTE's 384-well Estrogen Receptor Transactivation Assay with AIME metabolic competence (metabolism positive), Deisenroth Lab (AID 2284037; active = hit-call score of the fitted dose curve at least 0.9, where 1 is the maximum;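 also: chemicals first conditioned 2 h by alginate-bound induced rat liver S9 before cells; activity means signal loss indicating cell death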). The gist of the method: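 Cytotoxicity in VM7Luc4E2 breast cells, 24 hour, measured as protease-substrate fluorescence loss, after 2-hour metabolic conditioning with induced rat hepatic S9 in alginate microspheres. Concentrations 0.002 - 200 uM, 10 points, bidirectional fitting.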

The subject of assay [2] is DIO2 (gene 1734). In words: CCTE_GLTED_hDIO2: CCTE's human Deiodinase 2 (DIO2) Inhibition Assay, Great Lakes Toxicology and Ecology Division (GLTED) Lab (AID 2284050; active = hit-call score of the fitted dose curve at least 0.9, where 1 is the maximum). An outline of the steps: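 Cell-free human DIO2 enzyme was incubated with test chemical for 3 h; iodide liberated from substrate was then quantified by the Sandell-Kolthoff reaction (absorbance), run in triplicate. Loss of signal versus DMSO baseline indicated inhibition.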

The subject of assay [3] is DIO3 (gene 1735). In words: CCTE_GLTED_hDIO3: CCTE's human Deiodinase 3 (DIO3) Inhibition Assay, Great Lakes Toxicology and Ecology Division (GLTED) Lab (AID 2284055; active = hit-call score of the fitted dose curve at least 0.9, where 1 is the maximum;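 also: potency is for inhibition seen as loss of released iodide signal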). An outline of the steps: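 Cell-free assay with human DIO3 enzyme produced by adenovirus expression; enzyme incubated with test chemical for 3 hours. Liberated iodide then measured by Sandell-Kolthoff absorbance; loss of signal versus DMSO baseline indicates inhibition, run in triplicate.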

Assay [4] is described as follows: CCTE_Shafer_MEA_dev_firing_rate_mean: CCTE's Neural Network Formation Assay for Mean Firing Rate, Shafer Lab (AID 2284031).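 As to AC50: curve fitted for loss of firing so AC50 reflects decreased mean firing rate.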 The gist of the method: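 Primary rat cortical neurons on 48-well, 16-electrode MEAs (PEI-coated, laminin at plating), exposed from day 0 with compound renewed at DIV 5 and 9. Spikes recorded DIV 5, 7, 9, 12; well-mean firing rate collapsed to trapezoidal AUC, loss-of-signal vs DMSO.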

Assay [5] is described as follows: CCTE_Shafer_MEA_dev_per_burst_spike_percent: CCTE's Neural Network Formation Assay for Percent of Spikes in a Burst, Shafer Lab (AID 2284032).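 As to AC50: fitted as a decrease in burst spike percentage below DMSO baseline.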 The gist of the method: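 Rat primary cortical neurons on 16-electrode MEA wells, dosed from plating day 0 for 12 days with renewal on DIV 5 and 9; spikes-in-bursts percentage averaged over bursting electrodes, collapsed as AUC across days 5, 7, 9, 12; loss direction versus DMSO.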

Assay [6] in a line: CCTE_Shafer_MEA_dev_active_electrodes_number: CCTE's Neural Network Formation Assay for Number of Active Electrodes, Shafer Lab (AID 2284040; active = hit-call score of the fitted dose curve at least 0.9, where 1 is the maximum;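 as to AC50: potency for loss of active electrodes versus DMSO so lower counts are hits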). The gist of the method:
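Rat cortical primary cultures, 1.5 x 10^5 cells/well, PEI-coated MEA, laminin drop. Continuous exposure DIV 0–12; full media/compound change DIV 5, 9. Readout: electrodes with mean firing ≥5 spikes/min; AUC across days; loss vs DMSO.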

Assay [7] can be described thus: CCTE_Shafer_MEA_dev_burst_rate: CCTE's Neural Network Formation Assay for Burst Rate, Shafer Lab (AID 2284042).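 As to AC50: potency for loss of burst rate below DMSO control.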 The gist of the method: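 Primary rat cortical neurons on PEI-coated 48-well MEA plates (laminin added with cells at plating) (16 electrodes/well), exposed from plating to day 12, dosing renewed at DIV 5 and 9. Burst rate averaged over active electrodes, recorded DIV 5, 7, 9, 12, summarized as AUC; loss versus DMSO.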

Assay [8] in a line: CCTE_Shafer_MEA_dev_bursting_electrodes_number: CCTE's Neural Network Formation Assay for Number of Bursting Electrodes, Shafer Lab (AID 2284043; active = hit-call score of the fitted dose curve at least 0.9, where 1 is the maximum;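 as to AC50: potency is for loss of bursting electrodes relative to DMSO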). The gist of the method: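 Read-out is the per-well number of electrodes bursting at least once every 2 minutes, recorded on days 5, 7, 9 and 12 and collapsed by trapezoidal area under the curve. Cultures were primary rat cortical neurons on MEA plates, treated continuously from plating.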

The nature of assay [9]: CCTE_Shafer_MEA_dev_per_burst_interspike_interval: CCTE's Neural Network Formation Assay for Burst Interspike Interval, Shafer Lab (AID 2284044).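 As to AC50: potency for a decrease of within-burst interspike interval below DMSO level.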 The gist of the method: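 Readout is the average time between spikes inside single-electrode bursts, taken as a well mean across bursting electrodes. Cortical neurons from rat developed networks on MEA plates under continuous 12-day exposure; recordings on days 5, 7, 9 and 12 were integrated by trapezoidal AUC.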

Assay [10] is described as follows: CCTE_Shafer_MEA_dev_burst_duration_mean: CCTE's Neural Network Formation Assay for Mean Burst Duration, Shafer Lab (AID 2284045).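 As to AC50: curve fitted for loss meaning shorter burst duration than DMSO.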 An outline of the steps: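 Read-out: average first-to-last-spike interval within single-electrode bursts, averaged over bursting electrodes per well, then summarised as area under the curve across days 5, 7, 9 and 12. Developing rat cortical networks were exposed from day 0.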

A short description of assay [11]: CCTE_Shafer_MEA_dev_interburst_interval_mean: CCTE's Neural Network Formation Assay for Mean Interburst Interval, Shafer Lab (AID 2284046).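 Also: well-mean interburst interval of bursting electrodes as AUC over four recording days; curve fitted for decrease in interburst interval relative to DMSO.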 The gist of the method:
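Recordings on days 5, 7, 9 and 12 give well-mean interburst interval across actively bursting electrodes, summarized as area under the curve. Cultures: rat cortical neurons, continuous exposure from day 0, compound renewed at feeds; decrease analyzed versus DMSO.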

The nature of assay [12]: CCTE_Shafer_MEA_dev_inter_network_spike_interval_mean: CCTE's Neural Network Formation Assay for Mean Inter-network Spike Interval, Shafer Lab (AID 2284047).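 As to AC50: potency for a decrease in mean inter-network spike interval below DMSO.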 The gist of the method:
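Primary rat cortical neurons on 16-electrode MEA wells, exposed from plating day 0 through DIV 12, compound renewed at DIV 5 and 9 media changes. Mean interval between network-spike peaks recorded DIV 5, 7, 9, 12; collapsed as trapezoidal AUC, fitted downward versus DMSO.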

Assay [13] is described as follows: CCTE_Shafer_MEA_dev_network_spike_number: CCTE's Neural Network Formation Assay for Number of Network Spikes, Shafer Lab (AID 2284048).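 As to AC50: fit as a loss of signal meaning fewer network spikes than DMSO.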 The gist of the method: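 Developing networks of primary rat cortical neurons are treated over 12 days starting at plating, with media and compound fully replaced on DIV 5 and 9. Network spike counts from four recording days are integrated as trapezoidal AUC.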

Assay [14] can be described thus: CCTE_Shafer_MEA_dev_network_spike_peak: CCTE's Neural Network Formation Assay for Mean Number of Electrodes in Network Spike, Shafer Lab (AID 2284049).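 As to AC50: fitted for loss of signal meaning fewer electrodes in network spikes than DMSO.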 An outline of the steps:
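Rat cortical primary culture, 1.5 x 10^5 cells/well, 48-well MEA (16 electrodes/well). Dosing day 0 through DIV 12, full media/compound exchange DIV 5, 9. AxIS adaptive spike detection; AUC over days 5/7/9/12; loss-of-signal vs DMSO.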

Assay [15] in a line: CCTE_Shafer_MEA_dev_network_spike_duration_std: CCTE's Neural Network Formation Assay for Standard Deviation of Network Spike Duration, Shafer Lab (AID 2284052).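 Also: hits are decreases in network spike duration SD versus DMSO vehicle.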 The gist of the method: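 Primary rat cortical neurons on PEI-coated 16-electrode MEA wells, exposed from plating day 0 through day 12 with compound renewed at DIV 5 and 9. Network spike duration SD recorded on days 5, 7, 9, 12, collapsed as trapezoidal AUC; loss-of-signal fit versus DMSO.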

Assay [16] can be described thus: CCTE_Shafer_MEA_dev_per_network_spike_spike_number_mean: CCTE's Neural Network Formation Assay for Mean Number of Spikes in a Network Spike, Shafer Lab (AID 2284053).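 As to AC50: fitted as decrease in spikes per network spike relative to DMSO.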 An outline of the steps: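 Primary rat cortical neurons on 48-well, 16-electrode MEA plates were exposed from plating to DIV 12, with dosing renewed on DIV 5 and 9. Spikes per network spike (0.05 s peak window) were recorded on DIV 5, 7, 9 and 12 and collapsed as trapezoidal AUC versus DMSO.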

Assay [17] in a line: CCTE_Shafer_MEA_dev_per_network_spike_spike_percent: CCTE's Neural Network Formation Assay for Percent of Spikes in a Network Spike, Shafer Lab (AID 2284054). The gist of the method: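 Rat primary cortical cultures, 1.5 x 10^5 cells/well on MEA. Continuous compound exposure d0–12, medium/compound renewed DIV 5, 9. Network-spike spike % (0.05 s peak window), AUC over 4 recordings, DMSO baseline.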

A short description of assay [18]: CCTE_Deisenroth_AIME_384WELL_CTox_Inactive: Cytotoxicity Assessment (CTOX) in CCTE's 384-well Estrogen Receptor Transactivation Assay without AIME metabolic competence (metabolism negative), Deisenroth Lab (AID 2284039; active = hit-call score of the fitted dose curve at least 0.9, where 1 is the maximum;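 also: cell viability via live-cell protease substrate cleaved to fluorescent probe; cells exposed 24 h to medium preincubated 2 h with alginate-water beads without S9; loss of fluorescence signal means loss of viability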). The gist of the method: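 VM7Luc4E2 cells, metabolism-negative arm: test chemicals (0.002–200 uM, 10 points) pre-incubated 2 h with alginate-water microspheres, then medium transferred to cells for 24 h. Viability read as protease-substrate cleavage to fluorescent probe; loss-of-signal, bidirectional fitting.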

In assay [19] the target is Estrogen receptor (Homo sapiens) (UniProt P03372). In words: CCTE_Deisenroth_AIME_384WELL_LUC_Active: CCTE's 384-well Estrogen Receptor Transactivation Assay with AIME metabolic competence (ERTA luciferase; metabolism positive), Deisenroth Lab (AID 2284030; active = hit-call score of the fitted dose curve at least 0.9, where 1 is the maximum). An outline of the steps:
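Readout: bioluminescent luciferase induction in VM7Luc4E2 cells 24 hour after receiving medium from a 2 h rat hepatic S9 (induced, alginate microsphere) metabolism step. Concentrations 0.002 - 200 uM; activity scaled to 17beta-estradiol positive control.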

Where “and” joins values, the source holds several entries; their conditions need not be identical. Equal entries are not always repeated. Records with an inconclusive call do not appear. More than one record can exist for a structure, and the calls need not agree. Calls of active or inactive are those of the source. The calls were made as follows, unless noted: active = hit-call score of the fitted dose curve at least 0.9, where 1 is the maximum; inactive = score below 0.9.

A word on the AC50: it is the midpoint of the concentration-response curve, whichever way the signal moves.

Chain of Estrogen receptor (Homo sapiens) (P03372 whole entry, looked up): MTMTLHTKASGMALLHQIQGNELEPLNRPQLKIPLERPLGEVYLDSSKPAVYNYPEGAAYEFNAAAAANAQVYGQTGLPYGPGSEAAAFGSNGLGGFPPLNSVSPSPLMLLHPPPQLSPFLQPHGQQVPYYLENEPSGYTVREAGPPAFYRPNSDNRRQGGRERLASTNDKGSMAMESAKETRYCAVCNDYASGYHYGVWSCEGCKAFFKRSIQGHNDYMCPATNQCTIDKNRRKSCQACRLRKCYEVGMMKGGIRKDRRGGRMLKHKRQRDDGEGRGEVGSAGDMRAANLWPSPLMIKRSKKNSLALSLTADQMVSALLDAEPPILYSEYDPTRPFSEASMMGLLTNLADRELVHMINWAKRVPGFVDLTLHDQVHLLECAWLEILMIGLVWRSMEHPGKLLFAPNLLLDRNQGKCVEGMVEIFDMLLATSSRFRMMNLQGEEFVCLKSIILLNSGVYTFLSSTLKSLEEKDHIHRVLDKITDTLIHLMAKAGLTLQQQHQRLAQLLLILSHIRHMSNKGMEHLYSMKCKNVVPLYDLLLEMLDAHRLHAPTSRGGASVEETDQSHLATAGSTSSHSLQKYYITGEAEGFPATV

For the molecule `CCCCOCN(C(=O)CCl)c1c(CC)cccc1CC`, in [1], the molecule was classed as inactive. Also, the AC50 was 17.6 µM (active) in assay [2] and 37.6 µM (active) in [3].
`CCCCC(C#N)(Cn1cncn1)c1ccc(Cl)cc1` (stereo unspecified): the result in assay [1] was inactive.
`CCNC(=O)NC(=O)C(C#N)=NOC`: the outcome in assay [4], in [5], in assay [6], in assay [7], in assay [8] and in assay [9] was inactive. The molecule was called inactive in assay [10], in assay [11], in [12], in [13], in assay [14] and in assay [15]. Besides, the molecule was classed as inactive in assay [16] and in assay [17].
Consider `CC(C)(C)C(=O)C(Oc1ccc(Cl)cc1)n1cncn1` (stereo unspecified), for which the molecule was classed as inactive in assay [4], in [7], in assay [9], in assay [10], in assay [11] and in assay [12]. Also, the outcome in [13] and in [15] was inactive. Besides, the AC50 was 41.3 µM (active) in [5]; 38.7 µM (active) in [6]; 39.6 µM (active) in assay [8]; 38.7 µM (active) in [14]; 35.5 µM (active) in assay [16]; 45.9 µM (active) in [17].
With `CO/N=C(/C1=NOCCO1)c1ccccc1Oc1ncnc(Oc2ccccc2Cl)c1F`, the AC50 in assay [4] is 589 nM (active) and 960 nM (active); in assay [5], 1.75 µM (active) and 1.24 µM (active); in assay [1], 32.8 µM (active); in [18], 15.3 µM (active); in assay [6] it was 1.2 µM (active) and 1.05 µM (active); in assay [7] it was 789 nM (active) and 637 nM (active). Also, the half-maximal activity concentration (AC50) in [8] was 968 nM (active) and 1.02 µM (active); in assay [9], 2.28 µM (active) and 518 nM (active); in [10] it was 1.23 µM (active) and 858 nM (active); in assay [11] it was 2.3 µM (active) and 1.29 µM (active); in [12], 0.52 µM (active); in assay [13] it was 527 nM (active) and 449 nM (active). Further, the AC50 is 1.27 µM (active) and 723 nM (active) in assay [14]; 0.889 µM (active) in [15]; 854 nM (active) and 756 nM (active) in [16]; 1.52 µM (active) and 801 nM (active) in assay [17]; 15.9 µM (active) in assay [3]. The molecule was called inactive in assay [12] and in assay [2].
With `CCOc1nc(F)cc2nc(S(=O)(=O)Nc3c(Cl)cccc3Cl)nn12`, the molecule was classed as inactive in assay [1]. Besides, the AC50 in [18] is 146 µM (active).
For the molecule `COc1ccc(-c2ccccc2)cc1NNC(=O)OC(C)C`, the AC50 in assay [1] is 79.5 µM (active); in [18], 77.9 µM (active).
In the case of `COP(=O)(OC)O/C(C)=C/C(=O)N(C)C`, the molecule was called inactive in [4], in [5], in [6], in assay [7], in assay [9] and in assay [10]. The call in [11], in assay [12], in assay [13], in assay [14], in [15] and in [16] was inactive. Also, the molecule was called inactive in assay [17].
On to `COCC(C)N(C(=O)CCl)c1c(C)csc1C` (stereo unspecified), for which the molecule was classed as inactive in assay [19], in [1] and in [18].

For the origin of these results see PubChem BioAssay (EPA / NIEHS).
